Compounds with a hit are over-represented: about 7.5% of the library has one in this group of screens.
FLuc counter: inhibits or activates purified firefly luciferase, miR-21 counter-screen. P08659. purified FLuc, Km substrates, luminescence inhibition. Potency, µM (titrated, usually from 57.5 µM), actives largely listed as inhibitors. 360,000 tested, 6.9% active; note: nearly all actives have a fitted effect of over 55% in size
Target sequence (P08659 whole entry, looked up): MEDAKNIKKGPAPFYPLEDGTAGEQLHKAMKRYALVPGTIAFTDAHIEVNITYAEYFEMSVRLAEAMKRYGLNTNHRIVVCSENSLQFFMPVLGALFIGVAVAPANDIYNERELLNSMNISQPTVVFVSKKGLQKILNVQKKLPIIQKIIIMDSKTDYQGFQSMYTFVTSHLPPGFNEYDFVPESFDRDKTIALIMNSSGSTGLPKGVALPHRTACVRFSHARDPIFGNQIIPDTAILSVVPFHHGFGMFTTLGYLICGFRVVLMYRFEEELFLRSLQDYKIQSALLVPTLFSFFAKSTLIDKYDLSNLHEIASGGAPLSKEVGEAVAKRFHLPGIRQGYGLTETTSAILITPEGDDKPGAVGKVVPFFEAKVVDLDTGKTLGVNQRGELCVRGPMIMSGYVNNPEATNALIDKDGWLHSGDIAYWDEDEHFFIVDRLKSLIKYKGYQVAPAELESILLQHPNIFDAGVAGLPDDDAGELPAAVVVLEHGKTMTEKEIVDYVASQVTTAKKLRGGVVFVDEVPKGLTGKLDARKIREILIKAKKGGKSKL
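Purified P. pyralis luciferase (10nM final) with 10uM D-luciferin and 10uM ATP (Km levels) in 50mM Tris acetate pH 7.5, 10mM Mg acetate, 0.01% Tween-20, 0.05% BSA; qHTS 6-point titration, ~60 µM downward; luminescence read.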
NPC1 promoter act: activates the NPC1 promoter. Huh7 NPC1 promoter luciferase reporter, 24 h. 320,000 tested, 2.4% active. Potency, µM (highest dose often 9.22 µM), actives largely listed as activators; note: nearly all actives have a fitted effect of over 60% in size
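Huh7 cells stably carrying NPC1 promoter–luciferase, plated in Opti-MEM with 10% FBS for 2 h, were exposed to compound in DMSO for 24 h at 37 °C; luciferase reagent was added for 10 min and luminescence read.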
Luc counter: Kinase-Glo luciferase inhibition (counter-screen); Kinase-Glo luciferase, ATP luminescence, 8 min; Potency, µM (top dose mostly 38.3 µM), most hits filed as inhibitors; 200,000 tested, 0.28% active; note: nearly all actives have a fitted effect of over 60% in size
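Compounds were added to a substrate mix at pH 7.2 (50 mM imidazole, 10 uM ATP, within the enzyme's linear range), followed by Kinase-Glo detection reagent; luminescence was measured after 8 minutes at ambient temperature.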
ELG1 genotoxic: induces genotoxicity in HEK293T cells with luciferase-tagged ELG1 | HEK293T ELG1-luciferase reporter, luminescence, 16 h | 330,000 tested, 1.3% active | Potency, µM (doses to about 46 µM), usual class: activators | AID 504466; note: nearly all actives have a fitted effect of over 60% in size
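HEK293T cells expressing luciferase-tagged ELG1 were treated with compound or DMSO for 16 hr at 37°C. Luciferase activity was then read after 30 min with ONE-Glo at room temperature; rising signal flags genetic stress.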
SMN2 splice up: enhancers of SMN2 splice variant expression | HEK293 SMN2-luciferase splicing reporter, luminescence, 30-36 h | 210,000 tested, 2.8% active | Potency, µM (highest dose often 46.1 µM), most hits filed as activators; note: nearly all actives have a fitted effect of over 55% in size
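HEK293 cells carry an SMN2 minigene-luciferase reporter in which exon 7 inclusion puts luciferase in frame. Cells were seeded at 2000 cells/well, attached for 10-12 hours, then exposed to compounds for 30-36 hours at 37C before ONE-Glo luminescence.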
Rab9 promoter act: activators of Rab9 promoter | Huh7 Rab9 promoter-luciferase reporter, luminescence, 24 h | Potency, µM (highest dose often 9.22 µM), most hits filed as activators | 320,000 tested, 2.8% active; note: nearly all actives have a fitted effect of over 60% in size
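Luminescence from Amplite-detected luciferase (10 minutes, ambient) reports Rab9 promoter activation. Before that, stable Rab9-luciferase Huh7 cells (1500/well, reduced-serum OP-MEM I plus 10% FBS) were exposed to compound for 24 hours at 37C.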
Of the large screens only hits and unclear results are named; the others gave an inactive call. Calls come from the whole dose curve; as a rule, active = well fitted curve in the direction sought with a large enough effect; inconclusive = small, poorly fitted or top-dose-only effect, or another doubt; inactive = no such curve, though single readings can be large; an effect the other way counts as inactive or inconclusive.

CC(C)[C@H](NC(=O)c1ccccc1F)C(=O)OCCN1C(=O)c2ccccc2C1=O	none (no result: FLuc counter, NPC1 promoter act, Luc counter, SMN2 splice up, Rab9 promoter act)
O=C(CC1C(=O)NCCN1Cc1c(F)cccc1Cl)NCCCOc1cccnc1 (stereo not drawn)	none (no result: Luc counter, SMN2 splice up)
CN(C)S(=O)(=O)c1ccc(C(=O)Nc2cc3c(cc2C(=O)O)OCCCO3)cc1	FLuc counter 15µM (no result: Luc counter, SMN2 splice up)
CC(=S)/C=C1\Sc2ccccc2N1C	none
Cc1ccc(S(=O)(=O)N(C)CC(=O)Nc2cc(C)ccn2)cc1	FLuc counter inconclusive, ELG1 genotoxic 10µM (no result: Luc counter, SMN2 splice up)
CCCC(=O)Oc1ccc(-c2nccc(C(OC)OC)n2)cc1	FLuc counter 13µM, Rab9 promoter act inconclusive
Cc1c(CNCCCc2ccccc2)c(C(=O)O)c(C)n1Cc1ccc(Cl)cc1	none (no result: NPC1 promoter act, Luc counter, ELG1 genotoxic, Rab9 promoter act)
Cc1cccc(/C(N)=N/OC(=O)N2c3ccccc3Sc3ccccc32)c1	none
COc1ccc(C(CNC(=O)c2cc3ccccc3o2)N2CCCC2)cc1 (stereo not drawn)	none (no result: Luc counter, SMN2 splice up)
Cc1nnc(SCC(=O)Nc2cccnc2Cl)s1	none (no result: Luc counter, SMN2 splice up)
Cc1cc(/C=N/NC(=O)c2cccc(N(C)C)c2)c(C)n1-c1cc(C(=O)O)cc(C(=O)O)c1	FLuc counter 24µM, ELG1 genotoxic inconclusive, SMN2 splice up inconclusive, Rab9 promoter act inconclusive
COc1cccc(-c2oc3ccc(C)cc3c(=O)c2O)c1	FLuc counter 2.7µM, SMN2 splice up 10µM (no result: NPC1 promoter act, Luc counter, ELG1 genotoxic, Rab9 promoter act)
COc1ccccc1NC(=O)c1oc2ccccc2c1NC(=O)c1cccc(OC)c1OC	none (no result: NPC1 promoter act, Luc counter, ELG1 genotoxic, Rab9 promoter act)
O=C(COc1ccccc1Br)Nc1ccc2c(c1)OCCCO2	FLuc counter 2.13µM, NPC1 promoter act 1.26µM, ELG1 genotoxic inconclusive, Rab9 promoter act 1.41µM (no result: Luc counter, SMN2 splice up)
COCCNc1oc(-c2ccc(C)cc2)nc1C#N	FLuc counter 12µM, NPC1 promoter act inconclusive, ELG1 genotoxic 5.6µM, SMN2 splice up 10µM, Rab9 promoter act 3.5µM
O=[N+]([O-])c1ccccc1N/N=C/c1ccc2c(c1)OCO2	FLuc counter 0.477µM, NPC1 promoter act 0.501µM, Luc counter inconclusive, ELG1 genotoxic 2.91µM, SMN2 splice up 2.82µM, Rab9 promoter act 0.316µM
O=C(N/N=C/c1cccc(Oc2ccccc2)c1)c1ccncc1	FLuc counter inconclusive, SMN2 splice up inconclusive
Cc1ccc(-n2[nH]c(C)c(/C=N/Nc3ccc([N+](=O)[O-])cc3[N+](=O)[O-])c2=O)cc1C	FLuc counter 13.5µM, Luc counter inconclusive
CCCCCOc1ccc(NC(=O)CSc2cccc3cccnc23)cc1	none
CCCNC(=O)Nc1nc2ccccc2s1	FLuc counter 9.5µM, NPC1 promoter act 2.2µM, ELG1 genotoxic inconclusive, Rab9 promoter act 2.5µM (no result: Luc counter, SMN2 splice up)
CCOC(=O)c1cnc(Nc2ccccc2)nc1C(F)(F)F	FLuc counter 23.9µM (no result: Luc counter, SMN2 splice up)
Cc1ccc(O)c(/C=N/NC(=O)c2[nH]ncc2Br)c1	FLuc counter 4.3µM, NPC1 promoter act inconclusive, Luc counter inconclusive, ELG1 genotoxic 16µM, Rab9 promoter act inconclusive
Cc1nc2oc(C(=O)c3ccc(Br)cc3)c(N)c2c2c1COC(C)(C)C2	none (no result: Luc counter, SMN2 splice up)
Cc1ccccc1/C=C1\CCCc2ccccc2C1=O	FLuc counter 2.39µM, NPC1 promoter act 3.98µM, Luc counter inconclusive, ELG1 genotoxic inconclusive, SMN2 splice up 10µM, Rab9 promoter act 0.891µM
CCCCNC(=O)CCC(=O)Nc1ccc2nc(N3CCCCC3)cc(C)c2c1	FLuc counter 15.1µM, NPC1 promoter act inconclusive, SMN2 splice up 7.08µM, Rab9 promoter act inconclusive
COCCn1c(C)cc(O)c(C(c2ccccc2F)N2CCN(c3ccccc3)CC2)c1=O (stereo not drawn)	none (no result: NPC1 promoter act, Luc counter, ELG1 genotoxic, SMN2 splice up, Rab9 promoter act)
Clc1ccc(-n2ncc3c(NCc4cccs4)ncnc32)cc1	none
Cc1sc2nc(CSCC(=O)Nc3ccccc3C#N)[nH]c(=O)c2c1C	none
Oc1ccc(Cl)cc1-c1cc(-c2ccccc2)n[nH]1	FLuc counter inconclusive
CSc1ncccc1C(=O)OCC(=O)c1ccc(C)s1	none (no result: FLuc counter, NPC1 promoter act, Luc counter, SMN2 splice up, Rab9 promoter act)
O=C(O)COc1ccc(/C=C/C(=O)c2ccc(C3CCCCC3)cc2)cc1	FLuc counter 0.38µM, NPC1 promoter act inconclusive, Rab9 promoter act inconclusive (no result: Luc counter, SMN2 splice up)
CCOc1cc(/C=N/Nc2ncnc(Cl)c2N)ccc1O	FLuc counter 11µM, ELG1 genotoxic inconclusive
COCCN(CCOC)c1ncnc2c1cnn2-c1ccc(Cl)cc1	FLuc counter 15.1µM, NPC1 promoter act inconclusive, ELG1 genotoxic 10.3µM, SMN2 splice up inconclusive, Rab9 promoter act inconclusive

Screening data from PubChem.
